This is an account of results in PubChem BioAssay (NCI).

About 83,000 compounds went through this panel and 20% of them were active in at least one assay; those are over-represented in the sample as a whole.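 Plates (96-well) were seeded with cells, treated with compound at one concentration, and incubated for 48 hours before percent growth was determined.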 Unmarked numbers belong to inactive results. The source made the active and inactive calls. Rule for the calls: active = growth percent below 10; inactive = the rest.

Holding throughout (assay): NCI-60 one-dose screen, 48 h (100 = growth as untreated, 0 = no growth, -100 = all killed)
Holding throughout (conditions): 10 µM unless noted

Test [1] concerns NCI-H23 lung.
Test [2] has as its system NCI-H226 lung.
In test [3] the test system is NCI-H322M lung.
The test system of test [4] is HOP-62 NSCLC.
Test [5] relates to NCI-H460 lung.
The subject of test [6] is HOP-92 NSCLC.
Test [7] has as its system NCI-H522 lung.
The test system of test [8] is A549/ATCC NSCLC.
Test [9] relates to 786-0 renal.
Test [10] has as its system COLO 205 colon.
Test [11] has as its system DU-145 prostate.
The test system of test [12] is K-562 leukemia.
Test [13] has as its system MALME-3M melanoma.
For test [14], the system named is MDA-MB-231 breast.
Test [15] concerns RXF 393 renal.
Test [16] has as its system SF-268 CNS.
Test [17] deals with SF-295 CNS.
In test [18] the test system is SF-539 CNS.
Test [19] relates to UACC-257 melanoma.
Test [20] has as its system M14 melanoma.

As for `COc1cc(-c2nc(SCCC(C)C)nc(Nc3ccc(S(N)(=O)=O)cc3)c2C#N)cc(OC)c1OC`, the growth in test [1] was 51.2%; in [2] it was 44%; in test [3], 72.7%; in test [4] it was 33.5%; in [5] it was 19.7%; in [6] it was 2.39% (active). The growth is 45% in [7]; 26.4% in test [8]; 31.4% in test [9]; 29.8% in [10]; 43.1% in [11]; 7.52% (active) in test [12]. Besides, the growth was 19.1% in [13]; 25.1% in test [14]; 10.1% in [15]; 42.4% in [16]; 21.8% in test [17]; 38.6% in test [18]. Besides, the growth is 46% in test [19] and 20.6% in [20].
`C=C(C)[C@@H]1CC[C@]2(C(=O)NCCNCCNC(=O)OC(C)(C)C)CC[C@]3(C)[C@H](CC[C@@H]4[C@@]5(C)CCC(=O)C(C)(C)[C@@H]5CC[C@]43C)[C@@H]12`: the growth was 37.1% [100 µM] in test [1]; 44.2% [100 µM] in [2]; 73.8% [100 µM] in [3]; 45.4% [100 µM] in test [4]; 20.6% [100 µM] in test [5]; 8.07% [100 µM] (active) in [6]. Moreover, the growth in test [7] is 39.9% [100 µM]; in test [8], 32.1% [100 µM]; in test [9], 52.6% [100 µM]; in [10], 57.7% [100 µM]; in test [11] it was 53.5% [100 µM]; in test [12], 38.1% [100 µM]. For the same compound, the growth in [13] was 64.3% [100 µM]; in test [14], -33.8% [100 µM] (active); in test [15] it was 35.9% [100 µM]; in [16], 49.8% [100 µM]; in test [17], 32% [100 µM]; in test [18] it was 50.1% [100 µM]. Also, the growth in test [19] was 36.9% [100 µM]; in test [20] it was 54.1% [100 µM].
As for `COc1cc(Cl)cc(-c2nn(C(=O)NS(=O)(=O)c3ccccc3)cc2-c2ccncc2)c1`, the growth is 90.4% in [1]; 69.3% in test [2]; 96% in [3]; 68.6% in test [4]; 107% in test [5]; 47.7% in [6]. For the same compound, the growth in [7] was 82.5%; in test [8], 78.5%; in test [9], 70.9%; in test [10], 69.7%; in [11] it was 82.5%; in test [12], 86.3%. In addition, the growth in test [13] was 96.4%; in test [14] it was 62.6%; in [15], 79.2%; in test [16], 81.1%; in test [17], 97.9%; in test [18], 48.2%. Also, the growth in test [19] was 110%; in test [20] it was 86.4%.
On to `Nc1cc(C(=O)O)[nH]c(=S)n1`, for which the growth is 95.2% in test [1]; 95.2% in test [2]; 98.1% in [3]; 106% in test [4]; 105% in [5]; 67.7% in test [6]. Moreover, the growth in [7] is 96.7%; in [8] it was 98.5%; in [9] it was 100%; in test [10], 112%; in test [11], 106%; in test [12], 115%. Moreover, the growth was 89.8% in [13]; 100% in test [14]; 96.9% in test [15]; 98.6% in test [16]; 101% in [17]; 104% in test [18]. The growth was 93.3% in test [19] and 93.7% in test [20].
As for `CCOC(=O)C(=Cc1ccccc1[N+](=O)[O-])C(=O)OCC`, the growth in test [1] was 14.4%; in [2], 42.3%; in test [3], 89.2%; in test [4], 27.3%; in test [5], 49.5%; in [6], 9.84% (active). Moreover, the growth is -1.64% (active) in [7]; 53.6% in test [8]; 28.2% in [9]; -42.2% (active) in [10]; -51.5% (active) in test [11]; 0.762% (active) in test [12]. The growth in test [13] is 67.3%; in test [14] it was 9.18% (active); in [15], 0.0546% (active); in test [16], 13.3%; in [17], 95.5%; in [18], -15.5% (active). Besides, the growth in [19] was 42%; in [20], 25.2%.
Regarding `O=C1CC(c2ccccc2)Cc2nc3ccc(Br)cc3cc21` (stereo not given), the growth in [1] is 39.6%; in [2] it was 24.1%; in [3], 35.9%; in [4], 40.4%; in test [5] it was 4.63% (active); in [6], 40.1%. For the same compound, the growth in test [7] was -3.56% (active); in test [8], 23.8%; in test [9], 41.2%; in [10], -36.3% (active); in [11] it was -3.21% (active); in test [12] it was 6.14% (active). In addition, the growth in test [13] is 38.8%; in test [14], 13.2%; in test [15] it was 28.4%; in [16], 46.7%; in test [17], 17.2%; in [18], 1.6% (active). The growth in test [19] was 69.2%; in [20] it was 10.2%.
Regarding `CC(C)CCSC1=CC(=O)c2ccccc2C1=O`, the growth in test [1] was 78%; in [2] it was 69.6%; in test [3] it was 79.6%; in test [4] it was 78.4%; in test [5], 103%; in test [6], -74.5% (active). Also, the growth in test [7] is -68.9% (active); in test [8] it was 79.7%; in [9] it was 90.6%; in [10], 132%; in test [11], 77%; in [12] it was 19.3%. The growth in test [13] is -23.5% (active); in test [14], 0.131% (active); in test [15] it was 43.8%; in test [16], 74.6%; in test [17], 103%; in test [18], 94.4%. The growth in test [19] was 58.6%; in test [20] it was 68.3%.
